In the supplement of paper PMC11732987, “Enantioselective OTUD7B fragment discovery through chemoproteomics screening and high-throughput optimisation” (Communications Chemistry, 2025):

Columns and labels:
Experiment in all cases: log2 ratio of Biotin-Ahx-Ub-VS probe labelling (fragment/DMSO); higher = less target engagement (more negative = stronger competition), active = hit call of the paper (q ≤ 0.05, log2 ratio ≤ -1)
Settings in all cases: compound concentration: 200 uM; treatment time: 3 h
[1] = target: USP9X (UniProt Q93008)
In short: (§1)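 HEK293T lysate (495 µg per sample, in Tris/CHAPS/IGEPAL buffer with protease inhibitors) was treated in triplicate with fragment at 200 µM or with DMSO for 3 h. It was then treated with Biotin-Ahx-Ub-VS (0.5 µM final) for 1 h. Labelled DUBs were NeutrAvidin-enriched, digested with LysC and trypsin, and run by diaPASEF LC-MS/MS. Spectronaut label-free quantities were global-median-normalised. Values are average log2 ratios fragment/DMSO by unpaired t-test, using proteins with ≥2 unique peptides.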

[2] = target: UniProt O00487
Chain of UniProt O00487 (O00487 whole entry): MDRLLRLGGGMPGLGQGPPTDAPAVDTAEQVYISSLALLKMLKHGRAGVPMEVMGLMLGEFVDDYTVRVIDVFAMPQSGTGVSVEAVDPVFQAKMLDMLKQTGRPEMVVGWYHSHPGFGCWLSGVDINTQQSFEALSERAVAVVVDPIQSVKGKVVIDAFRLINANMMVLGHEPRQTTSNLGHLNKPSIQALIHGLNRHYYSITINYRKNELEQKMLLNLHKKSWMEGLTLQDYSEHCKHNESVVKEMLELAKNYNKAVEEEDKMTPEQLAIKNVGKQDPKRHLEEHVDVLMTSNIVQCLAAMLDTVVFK
In short: as §1

[3] = target: UniProt O00507
Chain of UniProt O00507 (O00507 whole entry): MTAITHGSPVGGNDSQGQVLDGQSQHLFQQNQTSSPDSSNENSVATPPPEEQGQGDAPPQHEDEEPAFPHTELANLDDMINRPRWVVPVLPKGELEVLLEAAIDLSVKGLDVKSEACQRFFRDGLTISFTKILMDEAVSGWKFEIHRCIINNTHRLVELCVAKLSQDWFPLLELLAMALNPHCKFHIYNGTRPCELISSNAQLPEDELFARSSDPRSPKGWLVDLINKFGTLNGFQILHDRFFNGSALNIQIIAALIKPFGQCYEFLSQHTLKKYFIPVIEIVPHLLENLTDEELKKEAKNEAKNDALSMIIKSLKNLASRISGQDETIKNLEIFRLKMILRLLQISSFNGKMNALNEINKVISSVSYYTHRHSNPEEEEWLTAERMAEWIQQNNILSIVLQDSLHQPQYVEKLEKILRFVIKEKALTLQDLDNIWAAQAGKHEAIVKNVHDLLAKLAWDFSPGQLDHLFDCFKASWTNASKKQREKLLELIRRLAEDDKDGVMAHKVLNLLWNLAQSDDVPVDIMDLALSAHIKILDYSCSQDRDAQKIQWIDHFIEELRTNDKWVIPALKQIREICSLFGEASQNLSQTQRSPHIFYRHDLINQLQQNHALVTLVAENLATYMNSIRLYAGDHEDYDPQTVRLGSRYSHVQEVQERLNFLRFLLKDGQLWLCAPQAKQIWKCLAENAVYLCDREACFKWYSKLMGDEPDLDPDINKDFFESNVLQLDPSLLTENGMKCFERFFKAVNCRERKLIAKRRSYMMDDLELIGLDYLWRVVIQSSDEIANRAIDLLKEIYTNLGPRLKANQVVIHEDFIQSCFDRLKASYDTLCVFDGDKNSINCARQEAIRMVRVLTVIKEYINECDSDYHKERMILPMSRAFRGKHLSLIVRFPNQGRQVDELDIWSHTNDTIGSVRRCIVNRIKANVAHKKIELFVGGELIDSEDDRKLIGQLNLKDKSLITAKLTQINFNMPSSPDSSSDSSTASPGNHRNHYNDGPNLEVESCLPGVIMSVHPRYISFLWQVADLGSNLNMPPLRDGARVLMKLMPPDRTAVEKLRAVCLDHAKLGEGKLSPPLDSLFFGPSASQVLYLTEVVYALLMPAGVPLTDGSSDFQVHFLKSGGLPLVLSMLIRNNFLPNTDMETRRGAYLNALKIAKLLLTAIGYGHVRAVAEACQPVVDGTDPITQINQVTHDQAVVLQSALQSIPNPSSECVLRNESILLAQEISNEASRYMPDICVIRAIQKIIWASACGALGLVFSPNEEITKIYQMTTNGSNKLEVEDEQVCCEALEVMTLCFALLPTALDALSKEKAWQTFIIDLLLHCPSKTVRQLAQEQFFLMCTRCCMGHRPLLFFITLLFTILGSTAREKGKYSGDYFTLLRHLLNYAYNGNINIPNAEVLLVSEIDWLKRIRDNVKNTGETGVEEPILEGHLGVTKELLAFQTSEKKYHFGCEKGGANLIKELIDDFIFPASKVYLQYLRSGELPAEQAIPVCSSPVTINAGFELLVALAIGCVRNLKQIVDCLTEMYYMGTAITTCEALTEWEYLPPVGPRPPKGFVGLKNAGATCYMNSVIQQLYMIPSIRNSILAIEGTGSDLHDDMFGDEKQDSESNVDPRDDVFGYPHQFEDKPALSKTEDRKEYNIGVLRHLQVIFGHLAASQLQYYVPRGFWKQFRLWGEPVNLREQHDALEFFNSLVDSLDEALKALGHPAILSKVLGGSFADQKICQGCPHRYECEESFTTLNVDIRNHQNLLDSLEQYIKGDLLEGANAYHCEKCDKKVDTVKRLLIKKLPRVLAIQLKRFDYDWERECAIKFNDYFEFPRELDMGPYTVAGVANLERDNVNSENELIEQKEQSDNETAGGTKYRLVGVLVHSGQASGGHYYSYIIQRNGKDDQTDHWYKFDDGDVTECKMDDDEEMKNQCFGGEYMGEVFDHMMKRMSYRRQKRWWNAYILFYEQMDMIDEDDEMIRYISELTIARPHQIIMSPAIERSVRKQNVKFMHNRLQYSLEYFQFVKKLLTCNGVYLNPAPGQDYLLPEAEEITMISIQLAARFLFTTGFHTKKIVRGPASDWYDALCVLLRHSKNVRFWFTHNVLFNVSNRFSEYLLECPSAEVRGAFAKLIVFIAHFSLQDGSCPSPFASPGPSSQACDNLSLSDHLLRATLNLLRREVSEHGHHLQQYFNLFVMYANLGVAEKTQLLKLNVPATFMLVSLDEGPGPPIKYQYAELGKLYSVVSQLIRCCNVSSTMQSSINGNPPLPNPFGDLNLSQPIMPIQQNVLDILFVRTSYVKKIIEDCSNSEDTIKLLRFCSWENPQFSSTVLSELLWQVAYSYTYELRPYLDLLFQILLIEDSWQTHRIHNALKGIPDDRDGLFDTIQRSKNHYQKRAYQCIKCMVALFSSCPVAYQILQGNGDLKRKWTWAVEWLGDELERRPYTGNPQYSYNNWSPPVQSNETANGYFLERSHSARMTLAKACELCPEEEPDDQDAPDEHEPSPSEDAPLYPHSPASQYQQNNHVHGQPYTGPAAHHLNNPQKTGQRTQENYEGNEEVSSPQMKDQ
In short: as §1

[4] = target: UniProt P51784
Chain of UniProt P51784 (P51784 whole entry): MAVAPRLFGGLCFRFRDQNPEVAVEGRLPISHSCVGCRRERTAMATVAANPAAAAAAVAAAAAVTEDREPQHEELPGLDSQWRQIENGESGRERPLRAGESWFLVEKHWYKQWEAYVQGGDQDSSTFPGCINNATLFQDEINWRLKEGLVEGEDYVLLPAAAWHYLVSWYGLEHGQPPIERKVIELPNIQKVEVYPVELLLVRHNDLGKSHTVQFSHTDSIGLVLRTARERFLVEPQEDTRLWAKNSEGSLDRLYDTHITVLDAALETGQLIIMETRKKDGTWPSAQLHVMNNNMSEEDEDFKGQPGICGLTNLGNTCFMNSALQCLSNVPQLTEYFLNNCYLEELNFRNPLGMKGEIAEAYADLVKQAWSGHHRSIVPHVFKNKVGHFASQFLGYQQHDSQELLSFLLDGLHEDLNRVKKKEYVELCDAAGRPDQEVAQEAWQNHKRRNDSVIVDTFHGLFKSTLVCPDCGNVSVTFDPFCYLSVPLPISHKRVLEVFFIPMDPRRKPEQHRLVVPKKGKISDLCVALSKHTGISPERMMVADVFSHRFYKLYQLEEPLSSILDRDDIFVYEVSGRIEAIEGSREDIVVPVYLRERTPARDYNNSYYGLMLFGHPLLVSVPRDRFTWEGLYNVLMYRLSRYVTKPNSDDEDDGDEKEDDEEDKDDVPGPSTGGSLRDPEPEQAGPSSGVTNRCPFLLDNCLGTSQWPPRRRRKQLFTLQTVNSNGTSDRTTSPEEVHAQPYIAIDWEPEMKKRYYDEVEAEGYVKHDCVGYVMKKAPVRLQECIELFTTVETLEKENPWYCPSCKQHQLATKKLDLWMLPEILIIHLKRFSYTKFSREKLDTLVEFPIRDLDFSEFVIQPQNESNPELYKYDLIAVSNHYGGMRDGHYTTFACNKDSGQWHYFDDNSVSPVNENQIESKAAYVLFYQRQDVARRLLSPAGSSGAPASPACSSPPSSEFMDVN
In short: as §1

[5] = target: T1, UniProt Q5T2D3
T1 sequence (whole entry): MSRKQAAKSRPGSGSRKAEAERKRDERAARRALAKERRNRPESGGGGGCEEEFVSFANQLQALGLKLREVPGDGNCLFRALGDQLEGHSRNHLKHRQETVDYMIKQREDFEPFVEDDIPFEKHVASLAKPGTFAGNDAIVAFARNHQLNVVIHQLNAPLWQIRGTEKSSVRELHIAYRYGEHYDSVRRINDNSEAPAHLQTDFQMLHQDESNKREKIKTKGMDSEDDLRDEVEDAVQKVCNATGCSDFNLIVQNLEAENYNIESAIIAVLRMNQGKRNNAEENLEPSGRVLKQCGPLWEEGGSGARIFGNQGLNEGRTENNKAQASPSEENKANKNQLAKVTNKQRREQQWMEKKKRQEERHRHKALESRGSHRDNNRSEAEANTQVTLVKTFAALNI
In short: as §1

[6] = target: T2, UniProt Q8TE49
T2 sequence (whole entry): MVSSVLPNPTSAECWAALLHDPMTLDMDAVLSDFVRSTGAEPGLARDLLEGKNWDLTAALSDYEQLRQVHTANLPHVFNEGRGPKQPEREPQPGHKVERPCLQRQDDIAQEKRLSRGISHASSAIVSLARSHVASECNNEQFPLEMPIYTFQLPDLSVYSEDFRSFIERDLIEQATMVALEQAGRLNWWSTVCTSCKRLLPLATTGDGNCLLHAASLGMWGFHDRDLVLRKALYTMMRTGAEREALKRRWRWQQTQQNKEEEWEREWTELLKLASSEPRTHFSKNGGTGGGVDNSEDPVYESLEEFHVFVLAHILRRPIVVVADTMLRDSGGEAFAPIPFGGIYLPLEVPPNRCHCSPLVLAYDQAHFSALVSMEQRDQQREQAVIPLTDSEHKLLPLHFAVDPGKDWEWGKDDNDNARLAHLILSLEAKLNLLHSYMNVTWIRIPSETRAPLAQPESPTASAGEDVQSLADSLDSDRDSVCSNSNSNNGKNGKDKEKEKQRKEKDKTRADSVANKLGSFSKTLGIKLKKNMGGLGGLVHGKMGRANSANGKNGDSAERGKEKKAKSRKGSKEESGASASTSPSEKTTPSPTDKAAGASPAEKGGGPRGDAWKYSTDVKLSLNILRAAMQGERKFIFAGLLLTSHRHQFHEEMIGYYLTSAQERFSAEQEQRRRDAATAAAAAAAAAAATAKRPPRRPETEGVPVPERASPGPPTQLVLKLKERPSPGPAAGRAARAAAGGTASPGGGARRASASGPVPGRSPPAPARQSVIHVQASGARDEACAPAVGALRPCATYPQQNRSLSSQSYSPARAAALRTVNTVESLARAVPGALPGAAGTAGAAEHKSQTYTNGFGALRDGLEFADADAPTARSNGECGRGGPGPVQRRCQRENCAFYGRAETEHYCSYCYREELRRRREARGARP
In short: as §1

[7] = target: T3, UniProt Q9P2H5
T3 sequence (whole entry): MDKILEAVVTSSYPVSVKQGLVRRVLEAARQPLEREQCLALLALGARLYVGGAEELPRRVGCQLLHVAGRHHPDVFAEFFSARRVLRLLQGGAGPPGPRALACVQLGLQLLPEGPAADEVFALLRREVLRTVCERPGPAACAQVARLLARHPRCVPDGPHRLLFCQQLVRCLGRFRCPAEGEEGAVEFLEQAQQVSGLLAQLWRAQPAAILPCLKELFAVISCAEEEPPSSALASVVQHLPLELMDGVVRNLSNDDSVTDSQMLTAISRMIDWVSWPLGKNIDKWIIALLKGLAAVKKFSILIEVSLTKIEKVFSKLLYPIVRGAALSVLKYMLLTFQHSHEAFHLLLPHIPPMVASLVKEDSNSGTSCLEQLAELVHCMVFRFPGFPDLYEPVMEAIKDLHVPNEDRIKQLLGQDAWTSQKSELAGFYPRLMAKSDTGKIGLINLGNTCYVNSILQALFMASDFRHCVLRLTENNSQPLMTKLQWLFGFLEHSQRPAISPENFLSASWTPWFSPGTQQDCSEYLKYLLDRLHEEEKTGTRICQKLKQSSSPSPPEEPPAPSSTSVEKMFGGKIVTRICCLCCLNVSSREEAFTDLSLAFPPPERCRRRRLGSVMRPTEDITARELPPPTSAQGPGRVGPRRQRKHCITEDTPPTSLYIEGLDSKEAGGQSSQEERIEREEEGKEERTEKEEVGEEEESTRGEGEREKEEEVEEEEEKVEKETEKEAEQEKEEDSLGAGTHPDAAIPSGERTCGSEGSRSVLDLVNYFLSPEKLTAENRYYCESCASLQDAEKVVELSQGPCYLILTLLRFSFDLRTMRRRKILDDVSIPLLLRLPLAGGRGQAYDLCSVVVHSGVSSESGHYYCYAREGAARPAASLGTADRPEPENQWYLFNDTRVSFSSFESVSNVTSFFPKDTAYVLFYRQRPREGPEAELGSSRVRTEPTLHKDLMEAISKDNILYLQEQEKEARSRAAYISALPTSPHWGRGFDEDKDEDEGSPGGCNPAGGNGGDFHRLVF
In short: as §1

[8] = target: T4, UniProt Q9UGI0
T4 sequence (whole entry): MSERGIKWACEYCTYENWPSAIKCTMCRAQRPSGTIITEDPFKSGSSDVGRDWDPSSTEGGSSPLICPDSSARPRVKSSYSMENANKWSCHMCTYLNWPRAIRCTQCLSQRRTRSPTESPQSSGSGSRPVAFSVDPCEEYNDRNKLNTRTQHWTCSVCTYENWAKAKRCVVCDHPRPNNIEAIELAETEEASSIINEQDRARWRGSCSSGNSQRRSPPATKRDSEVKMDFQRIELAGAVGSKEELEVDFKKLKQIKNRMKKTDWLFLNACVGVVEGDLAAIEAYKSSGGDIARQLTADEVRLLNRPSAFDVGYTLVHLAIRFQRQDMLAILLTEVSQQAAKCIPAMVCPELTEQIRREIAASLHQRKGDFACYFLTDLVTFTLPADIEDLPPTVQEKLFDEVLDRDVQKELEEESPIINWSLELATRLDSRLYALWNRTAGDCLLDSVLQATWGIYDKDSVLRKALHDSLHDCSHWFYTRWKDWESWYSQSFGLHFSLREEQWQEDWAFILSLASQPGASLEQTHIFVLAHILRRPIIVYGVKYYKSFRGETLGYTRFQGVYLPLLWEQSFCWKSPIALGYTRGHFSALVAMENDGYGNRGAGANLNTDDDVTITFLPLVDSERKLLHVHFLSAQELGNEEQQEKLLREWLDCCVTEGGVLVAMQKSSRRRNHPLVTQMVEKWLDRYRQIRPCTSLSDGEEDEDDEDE
In short: as §1

[9] = target: T5, YOD1 (UniProt Q5VVQ6)
T5 sequence (whole entry): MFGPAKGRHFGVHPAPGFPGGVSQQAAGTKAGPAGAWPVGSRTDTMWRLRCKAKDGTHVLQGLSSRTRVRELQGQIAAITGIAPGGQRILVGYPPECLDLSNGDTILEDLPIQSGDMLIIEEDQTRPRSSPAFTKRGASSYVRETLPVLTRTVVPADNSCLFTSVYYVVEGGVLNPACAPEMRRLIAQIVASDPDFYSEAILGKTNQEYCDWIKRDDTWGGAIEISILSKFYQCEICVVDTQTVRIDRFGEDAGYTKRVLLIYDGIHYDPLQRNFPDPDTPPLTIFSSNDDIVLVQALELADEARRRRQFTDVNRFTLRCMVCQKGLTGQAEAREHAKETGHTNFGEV
In short: as §1

Measured: log2 ratio of Biotin-Ahx-Ub-VS probe labelling

O=C(CCl)NCc1ccc2c(c1)OCO2
inactive: [1] -0.147 | [2] -0.108 | [3] 0.0979 | [4] 0.0895 | [5] -0.281 | [6] -0.708 | [7] -0.288 | [8] -0.607 | [9] 0.157
